Screening data: PubChem BioAssay, National Center for Advancing Translational Sciences (NCATS)
KCNH2 3.1 inh = KCNH2 3.1 (human) potassium channel inhibition. U2OS KCNH2 3.1, thallium flux FluxOr; active compounds read low. actives 0.95% (n = 340,000). activity change, % (tested at about 1.8 µM). AID 720553;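 active = maximum activity change below -70%; inconclusive = maximum activity change from -70% to -50%; inactive = maximum activity change above -50%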;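 also: thallium influx rate constant from kinetic fluorescence after stimulation buffer; % is scaled to controls: 0 for no effect and ±100 for the full control effect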
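Virally transduced U2OS (3.1 isoform, 4 h infection in dark at RT) → overnight 37 C → FluxOr + Red40 in HBSS/HEPES, 45 min → stimulation buffer, 2 min kinetic read → rate constant vs DMSO controls.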
PLK1 PBD block = inhibitors of human PLK1 polo-box domain binding | P53350 | Potency, µM, for the others: max response, negative = inhibition, hits mostly inhibitors | Plk1 PBD binding of FITC phosphopeptide, fluorescence polarization | actives 2.8% (n = 360,000); also: potency is read from the fitted curve at half-maximal effect; series mostly up to about 57 µM; % is scaled to controls: 0 for no effect and ±100 for the full control effect; nearly all actives have a fitted effect of over 65% in size
hERG WT inh = inhibitors of human wildtype KCNH2 potassium channel | actives 0.37% (n = 340,000) | activity change, % at 1.84 µM | Q12809 | U2OS, BacMam KCNH2, thallium flux FluxOr; active compounds read low;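 active = maximum activity change below -70%; inconclusive = maximum activity change between -70% and -50%; inactive = maximum activity change above -50%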; also: % is scaled to controls: 0 for no effect and ±100 for the full control effect
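U2OS cells were transduced with wild-type KCNH2 virus (2.03 x 10^8 / mL) for 4 h at room temperature, then cultured overnight at 37 C. Thallium flux was read with FluxOr dye. Rate constants were normalized to DMSO controls.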
VDR inhibitor = inhibitors of human vitamin D receptor; P11473; VDR-SRC2-3 peptide fluorescence polarization, 2 h; Potency, µM, for inactives: max response, negative = inhibition, usual class: inhibitors; actives 0.93% (n = 400,000); also: potency is read from the fitted curve at half-maximal effect; % is scaled to controls: 0 for no effect and ±100 for the full control effect
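VDR–SRC2-3 interaction, FP format. Cmpds 23 nl via pintool, brief spin, 2 h ambient incubation.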
MBNL1 CUG block = inhibitors of human MBNL1 binding to CUG repeat RNA. Q9NR56. Potency, µM (doses to about 57.5 µM), for inactives: top-dose activity change, negative = inhibition, actives largely listed as inhibitors. TR-FRET MBNL1-His/biotin-(CUG)12 binding, 665/545 ratio. actives 0.036% (n = 280,000); active = well fitted inhibition curve with a large enough effect in the signal ratio, with a control signal flat, not every such curve was filed as active; inconclusive = small, poorly fitted or top-dose-only effect, or effect the other way, or a change in a side signal; inactive = no such curve, though single readings can be large or run the other way; the % refers to the signal ratio; also: potency is read from the fitted curve at half-maximal effect; % is scaled to controls: 0 for no effect and ±100 for the full control effect
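Inhibition of protein-RNA binding appears as loss of TR-FRET between terbium anti-His antibody on MBNL1-His and streptavidin-XL665 on biotin-(CUG)12. Activity is normalized to buffer-only and uninhibited-complex controls.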
CBFb RUNX1 block = CBF-beta/RUNX1 interaction disruption; AlphaScreen CBFb-His/RUNX1-biotin binding, biochemical; AID 1477; 230,000 tested, under 10 active; Potency, µM (doses to about 59.8 µM), inactives show at the highest dose activity, negative = inhibition, actives largely listed as inhibitors; also: % of control where 0% means no effect
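Bead-based AlphaScreen assay; binding partners His-tagged CBF-beta and biotinylated RUNX1 at 30 nM each. Compound exposure 15 min after a 20-min protein preincubation; bead step 90 min; all steps at room temperature.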
An asterisk follows results filed as active. In the library only some 3.8% were active in any assay of this set; here they are far more common. Unless noted, calls follow the shape of the dose curve; as a rule, active = well fitted curve in the direction sought with a large enough effect; inconclusive = small, poorly fitted or top-dose-only effect, or another doubt; inactive = no such curve, though single readings can be large; an effect the other way counts as inactive or inconclusive.

How did O=C1CC(c2nc3ccccc3n2CCC2CCCCC2)CN1c1ccccc1Cl (centres undefined) do in these assays?
VDR inhibitor: 6%

How did Cc1c(NC(=O)Nc2ccccc2[N+](=O)[O-])c(=O)n(-c2ccccc2)n1C do in these assays?
KCNH2 3.1 inh: -6; PLK1 PBD block: 2%; hERG WT inh: 0; VDR inhibitor: 13%; MBNL1 CUG block: inconclusive

How did S=c1[nH]c2ccc(Cc3ccc4[nH]c(=S)[nH]c4c3)cc2[nH]1 do in these assays?
KCNH2 3.1 inh: 20; PLK1 PBD block: 21µM*; hERG WT inh: -5; VDR inhibitor: -13%; MBNL1 CUG block: 62%

Results for Cc1ccc(NC2CCCN(C(=O)c3ccc(F)cc3)C2)cc1C (centres undefined) ?
KCNH2 3.1 inh: -8; PLK1 PBD block: 6.7µM*; hERG WT inh: -2; VDR inhibitor: inconclusive; MBNL1 CUG block: 1%

Results for NC(=O)NC(CC(=O)NCCc1ccc(S(N)(=O)=O)cc1)c1ccc(Cl)cc1 (centres undefined) ?
KCNH2 3.1 inh: 6; PLK1 PBD block: 15µM*; hERG WT inh: -10; VDR inhibitor: inconclusive; MBNL1 CUG block: -1%; CBFb RUNX1 block: -1%

How did COc1ccc(C(=O)Nc2ccccc2-c2nc(-c3ccc(OC)cc3)no2)cc1 do in these assays?
VDR inhibitor: 6%

How did COc1ccc(C(=O)Nc2nnc(SCc3cc(=O)n4cccc(C)c4n3)s2)cc1 do in these assays?
VDR inhibitor: 19%

How did Cc1cc(C)nc(SCC(=O)NN=C2CCCC2)n1 do in these assays?
KCNH2 3.1 inh: -11; PLK1 PBD block: 6.7µM*; VDR inhibitor: inconclusive; MBNL1 CUG block: -2%; CBFb RUNX1 block: 0%

How did CC(C)(C)NC(=O)COC(=O)c1cncc(Br)c1 do in these assays?
KCNH2 3.1 inh: 4; PLK1 PBD block: 30µM*; hERG WT inh: 2; VDR inhibitor: -23%; MBNL1 CUG block: 1%; CBFb RUNX1 block: 0%

What do the screens show for `CCOc1ccc(C(=O)N(Cc2nc(-c3cccc(C)c3)no2)C(C)C)cc1`?
VDR inhibitor: -8%

How did Cc1cc(=O)oc2cc(OCC(O)CN3CCc4ccccc4C3)ccc12 (centres undefined) do in these assays?
KCNH2 3.1 inh: -21; PLK1 PBD block: -13%; hERG WT inh: 11; VDR inhibitor: inconclusive; MBNL1 CUG block: 1%; CBFb RUNX1 block: 4%

How did Cc1c(Cl)cccc1NC(=S)NC1CC1 do in these assays?
KCNH2 3.1 inh: 1; PLK1 PBD block: -4%; hERG WT inh: -37; VDR inhibitor: -25%; CBFb RUNX1 block: 12%

How did COC(=O)/C=C/c1cc(O)ccc1O do in these assays?
VDR inhibitor: -6%; CBFb RUNX1 block: 4%

What do the screens show for `CCC(C)c1ccc(NC(=S)NCc2cccnc2)cc1` (centres undefined)?
KCNH2 3.1 inh: -94*; PLK1 PBD block: -9%; hERG WT inh: 1; VDR inhibitor: 4%; MBNL1 CUG block: 3%; CBFb RUNX1 block: -26%

What do the screens show for `CCc1ccc(NCc2cc3cc4c(cc3n(CC(=O)Nc3ccc(Cl)cc3)c2=O)OCO4)cc1`?
VDR inhibitor: 5%

Results for C=CCn1c(C)csc1=Nc1ccccc1C ?
KCNH2 3.1 inh: 7; PLK1 PBD block: 30µM*; hERG WT inh: -9; VDR inhibitor: -6%; MBNL1 CUG block: 4%; CBFb RUNX1 block: -11%

How did CCOc1cc(N2C(=O)CC3CS(=O)(=O)CC32)c(OCC)cc1NC(=O)c1ccccc1 (centres undefined) do in these assays?
KCNH2 3.1 inh: 9; PLK1 PBD block: 3µM*; hERG WT inh: 6; VDR inhibitor: inconclusive; MBNL1 CUG block: 7%; CBFb RUNX1 block: 14%

What do the screens show for `CCCn1c2ccccc2c2cnn(CC(=O)NC3CCCCC3)c(=O)c21`?
KCNH2 3.1 inh: 8; PLK1 PBD block: -5%; hERG WT inh: -226*; VDR inhibitor: 3%; MBNL1 CUG block: 0%
